High-throughput results: PubChem, several laboratories
CCHFV vOTU inh: blocks the CCHF virus ovarian tumor domain protease; CCHFV vOTU protease, Pep-AMC fluorescence; inhibition, % at 11.5 µM; actives 0.55% (n = 370,000); AID 651958; in the data active = inhibition above about 30%; also: 0% = vehicle wells with enzyme and 100% = no enzyme wells
RecA splice inh: inhibitors of M. tuberculosis RecA intein splicing; cell-free RecA intein splicing, fluorescence; inhibition, % (no concentration beside the values); actives 0.75% (n = 290,000); in the data active = inhibition above about 30%;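 also: 0% = vehicle wells and 100% = reference inhibitor control wells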
Target sequence (P9WHJ3 whole entry, looked up, canonical isoform): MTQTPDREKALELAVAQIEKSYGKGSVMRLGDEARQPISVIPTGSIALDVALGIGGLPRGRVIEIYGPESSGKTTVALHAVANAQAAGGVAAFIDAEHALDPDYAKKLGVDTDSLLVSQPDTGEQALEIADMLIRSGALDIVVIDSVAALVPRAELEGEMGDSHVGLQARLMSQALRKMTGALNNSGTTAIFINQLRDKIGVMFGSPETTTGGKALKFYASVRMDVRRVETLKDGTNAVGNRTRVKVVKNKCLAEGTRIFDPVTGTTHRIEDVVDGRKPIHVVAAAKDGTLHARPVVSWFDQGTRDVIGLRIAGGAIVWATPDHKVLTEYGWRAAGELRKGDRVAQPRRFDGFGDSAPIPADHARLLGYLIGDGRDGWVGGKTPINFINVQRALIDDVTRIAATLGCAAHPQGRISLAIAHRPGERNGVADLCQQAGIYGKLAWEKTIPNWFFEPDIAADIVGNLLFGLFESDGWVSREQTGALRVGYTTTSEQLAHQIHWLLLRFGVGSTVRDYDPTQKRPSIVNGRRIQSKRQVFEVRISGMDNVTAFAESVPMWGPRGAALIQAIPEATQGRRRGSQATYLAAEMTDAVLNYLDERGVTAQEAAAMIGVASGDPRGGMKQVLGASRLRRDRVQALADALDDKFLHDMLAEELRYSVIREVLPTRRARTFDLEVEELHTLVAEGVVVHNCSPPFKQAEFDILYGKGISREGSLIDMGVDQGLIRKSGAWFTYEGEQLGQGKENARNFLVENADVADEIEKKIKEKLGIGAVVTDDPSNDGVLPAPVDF
FBA Mtb inh: Mtb fructose-bisphosphate aldolase inhibition. P9WQA3. purified M. tuberculosis FBA, fluorescence read-out. actives 2.3% (n = 360,000). inhibition, % at 1 µM;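 also: 0% = vehicle and 100% = reference inhibitor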
GDH-TPI counter-1: GDH-TPI coupled enzyme inhibition counter-screen; GDH-TPI coupled enzyme counterscreen, NADH absorbance; inhibition, % at 4.8 µM; actives 1.2% (n = 360,000); in the data active = inhibition above about 30%;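 also: 0% = DMSO wells and 100% = wells lacking the enzyme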
Mtb FBA inh conf: Mtb FBA inhibition, confirmed | shares compounds with FBA Mtb inh | purified M. tuberculosis FBA, fluorescence read-out | inhibition, % at 1 µM | actives 78% (n = 5,600) | AID 651616;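 also: 0% = vehicle wells and 100% = reference inhibitor wells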
GDH-TPI counter-2: counter-screen for M. tuberculosis FBA inhibitors: GDH-TPI coupled enzyme inhibition; shares compounds with FBA Mtb inh; GDH-TPI coupled enzyme counterscreen, fluorescence; inhibition, % at 1 µM; actives 81% (n = 5,600); in the data active = inhibition above about 10%
* marks the source's active call; other numbers are inactive results; x = no result given; + = active, no number. Sampled rows, rich in hits. Any-hit rate of the full collection: about 4.2%. Rule as the data show it, unless noted: active = inhibition above about 27%; inactive = the rest.

SMILES	CCHFV vOTU inh	RecA splice inh	FBA Mtb inh	GDH-TPI counter-1	Mtb FBA inh conf	GDH-TPI counter-2
C=CCN(CC=C)C(=O)C1CCN(S(=O)(=O)c2ccc(N3CCCC3=O)cc2)CC1	-3.1	-6.3	2.6	-10.6	x	x
Cc1cccc(NC(=S)N(Cc2ccco2)C(C)c2cccs2)c1 (stereo not given)	-6.0	20.6	1.6	16.1	x	x
O=C(NCC1(N2CCCCC2)CCCCC1)c1ccc(NS(=O)(=O)c2ccccc2)cc1	-8.3	-1.3	-0.6	4.5	x	x
CCOC(=O)C1=C(COC(=O)c2ccc(Br)o2)NC(=O)NC1C (stereo not given)	-5.0	2.6	4.7	2.8	x	x
CCNC(=S)Nc1cccc(NC(=O)c2ccccc2O)c1	-22.4	0.6	36.5*	5.2	2.7	-3.8
O=C(OCn1nnc2ccccc2c1=O)c1ccc(F)c(S(=O)(=O)N2CCOCC2)c1	-12.2	x	-4.3	8.0	x	x
Fc1ccc(C2CC(c3cccs3)=NN2c2ccccc2)cc1 (stereo not given)	20.4	-102.2	107.3*	2.2	32.9*	21.7*
CN1CCN(C(=O)c2ccc(-c3cccs3)s2)CC1	-100.1	-3.1	49.6*	13.3	23.4	18.4*
Nc1ccccc1C(=O)NCCN1CCNC1=O	-26.3	0.1	92.6*	10.2	89.9*	76.9*
Cc1cccc(NC(=S)Nc2cccc(C)n2)n1	13.7	1.8	91.0*	12.0	8.6	-3.2
CCCCc1cc(=O)oc2c(C)c(OCC(=O)N3CCC(C(=O)O)(c4ccccc4)CC3)ccc12	-7.3	-0.3	34.5*	16.7	182.1*	131.3*
COC(=O)C1=CN(c2ccc(Cl)cc2)C=C(C(=O)OC)C1c1ccc([N+](=O)[O-])cc1	5.1	-1.7	-0.7	2.1	x	x
Fc1cccc2sc(Nc3nc4cc5c(cc4s3)OCCO5)nc12	-12.5	-0.4	39.3*	15.8	-4.9	-5.2
CCCCN(C)CCNC(=O)c1cc2c(-c3ccccc3F)nn(C)c2s1	-20.6	-2.0	45.9*	5.9	37.5*	32.5*
COc1ccc2[nH]c(=O)c(CN(CCO)C(=O)NCc3ccccc3)cc2c1	-14.5	-2.5	17.8	15.1	x	x
COc1ccc(CC(=O)Nc2ccc(-c3cn4ccc(C)cc4n3)cc2)cc1	-2.6	-0.9	58.5*	5.1	167.9*	143.3*
Clc1ccc(-c2cnc3cccnn23)cc1	-58.2	x	51.0*	7.1	+	+
CC(=O)NC1CC2CCCC(C1)N2C(=O)Nc1cccc(C(C)=O)c1 (stereo not given)	-7.6	x	5.0	13.4	x	x
O=C(Nc1nnc([C@H]2C[C@H](O)[C@@H](CO)O2)s1)c1ccc(Oc2ccccc2)cc1	1.5	x	2.0	6.6	x	x
CCc1nc2c(OCc3ccc(C(F)(F)F)cc3)cccn2c1N(C)C(=O)C(C)C	22.9	x	-3.2	-4.4	x	x
COC(=O)c1sccc1NC(=O)CN(C)NS(=O)(=O)c1ccc(F)cc1	29.3	-1.6	27.1*	6.5	94.6*	72.0*
Cn1c(/C=N/O)nc2ccccc21	-3.1	-2.2	52.4*	4.2	21.3	10.5*
Cc1ccc(-c2c(C#N)c(N)nc3c2CCCCCC3)o1	-35.3	2.6	31.5*	25.9	51.2*	38.2*
CSc1nc(NCCCN(C)C)c2c3c(sc2n1)CN(C)CC3	-43.1	-18.3	x	x	x	x
CCOC(=O)[C@]12CCCC=C1N(CCCOC)C(=O)[C@@H]2CC(=O)N1CCCC1	12.9	x	x	x	x	x
SMILES	CCHFV vOTU inh	RecA splice inh	FBA Mtb inh	GDH-TPI counter-1	Mtb FBA inh conf	GDH-TPI counter-2
COc1ccc(NC(=O)CN2C(=O)COc3ccc(S(=O)(=O)N4CCOCC4)cc32)cc1Cl	22.4	-0.3	-2.9	1.9	x	x
CC1(C)CC(=O)C2=C(C1)OC(N)=C(C#N)C21CCN(Cc2ccccc2)CC1	-9.8	-4.0	4.1	2.3	x	x
COC(c1ccccc1)c1nnc(CCC(=O)N(C)CCCC2CCCC2)o1 (stereo not given)	-5.7	3.1	28.3*	3.1	123.3*	100.0*
CC(C)(C)S(=O)N1Cc2cc(C(=O)NCC(F)(F)F)nc(-c3cccc(-c4cccc(F)c4)c3)c2[C@@H]1CCO (stereo not given in full)	7.6	x	3.2	x	x	x
COc1ccc(C(=O)NCCNc2nc3ccc(C)cc3cc2C#N)cc1	-3.5	-26.4	46.6*	8.1	54.7*	42.0*
Cc1cc(OCC(=O)N2CCOCC2)ccc1[N+](=O)[O-]	-5.8	-0.5	-1.5	8.1	x	x
CC(C)C(=O)NCCn1ccc2ccccc21	7.3	-1.1	29.8*	6.8	102.0*	88.3*
Cc1cc(C)c2nc(-c3ccccn3)cc(C(=O)NCc3ccc(S(N)(=O)=O)cc3)c2c1	-0.7	x	49.5*	6.3	8.3	0.4
N#Cc1ccc(-c2cccs2)nc1SCc1cccnc1	-21.9	2.4	34.5*	-1.5	12.4	-5.0
COC(=O)c1ccc(C(=O)OC)c(NC(=S)N2CCN(C(=O)C3CCCO3)CC2)c1 (stereo not given)	-34.5	x	28.2*	-4.2	113.0*	89.2*
COc1cccc(NC(=O)NNC(=O)COc2ccc3ccccc3c2)c1	2.8	0.9	36.6*	10.5	+	+
Cc1ccnc(NC(=O)c2cc(S(=O)(=O)N3CCCCC3)ccc2Cl)c1	-44.9	2.6	37.6*	8.9	92.4*	83.8*
CC(Oc1cc2oc(=O)c3c(c2cc1Cl)CCC3)C(=O)NCCCN1CCCC1=O (stereo not given)	-18.3	6.8	7.5	17.0	x	x
O=C(CNC(=O)C1CCCCC1)OCc1cc(=O)oc2ccc3ccccc3c12	-74.3	-1.3	43.4*	10.1	2.9	-2.8
CN(C)CCCNc1nc2cc(-c3cccc(Cl)c3)sc2c(=O)n1C	-9.7	x	0.8	13.7	x	x
Cc1ccc(Nc2nc(N)nc(N)c2N=O)cc1C	x	x	-0.5	x	x	x
CCN(Cc1ccccc1)C(=O)C(=O)c1cn(CC(=O)N2CCCC2)c2ccccc12	13.2	-1.2	1.9	17.5	x	x
CCn1c2ccccc2c2cc(C=Nn3c(-c4ccccn4)n[nH]c3=S)ccc21	1.1	x	x	x	x	x
O=C(NN=Cc1ccccc1Cl)c1ccccc1	-0.7	x	0.3	0.9	x	x
CCc1nnc(NS(=O)(=O)c2ccc(NC(=O)c3ccccc3O)cc2)s1	2.1	-1.9	72.7*	6.4	34.6*	25.7*
COc1ccc2oc(C(=O)OCC(=O)NC3CCS(=O)(=O)C3)c(C)c2c1 (stereo not given)	-16.9	x	52.8*	6.2	166.8*	103.7*
Cc1ccc(OCCC(=O)N(CC(=O)Nc2ccccc2C(F)(F)F)Cc2ccco2)cc1	6.1	-2.0	-1.9	-0.7	x	x
Cc1ccc(NC(=O)CN(C)C(=O)COc2ccccc2-c2ccccc2)cc1	-1.8	x	0.4	7.0	x	x
CS(=O)(=O)c1ccc2nc(NC(=O)c3ccc(NS(=O)(=O)c4ccc(F)c(F)c4)cc3)sc2c1	-28.8	-2.6	71.0*	59.8*	79.0*	81.8*
Cc1ccc(-c2cn3c(n2)CCCC3)cc1	2.0	0.0	37.9*	-5.5	+	158.9*
CCOC(=O)c1sc(NC(=O)c2cccs2)cc1C	-11.3	-0.9	-1.0	20.7	x	x
CCC(=O)NC(c1cccs1)c1cc(Cl)c2ccccc2c1O (stereo not given)	-20.7	x	39.2*	-3.6	116.5*	79.8*
COc1ccc(OC)c(/C=N/NC(=O)CSc2cc(C)nc3c(OC)cccc23)c1	-50.0	11.7	29.7*	9.5	49.7*	35.3*
O=S(=O)(c1ccccc1)[C@@]1(c2ccccc2)C[C@@H]2ON=C(c3cccc(-c4ccccc4)c3)[C@@H]2C1	17.9	0.7	0.0	5.4	x	x
